Assay [1] in a line: compounds binding Alexa647 anti-His antibody – biochemical, small-molecule microarray, 635 nm fluorescence, artefact control for SMM control protein annotation, primary screen (AID 1128).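 Note: score merges feature fluorescence with signal-to-noise for each printed compound spot.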 The conditions noted are these: higher = more signal.
Assay [2] relates to Human papillomavirus type 1a E7 protein (residues 1-88). Briefly: HPV1a E7 small-molecule binders, primary screen, biochemical, small-molecule microarray, residues 1-88, 635 nm (AID 1129). The conditions noted are these: small-molecule microarray binding, fluorescence 635 nm; higher = more signal.
In assay [3] the target is Focal adhesion kinase 1 (Homo sapiens) (UniProt Q05397). In words: PTK2 protein binding on printed compound slides – biochemical, small-molecule microarray, 635/667 nm fluorescence, BSA, DTT, primary screen (AID 1130).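 Note: composite of spot emission at 667 nm and signal to noise over triplicate slides.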 The conditions noted are these: 635 nm fluorescence, higher = more signal.
Chain of Focal adhesion kinase 1 (Homo sapiens) (Q05397 whole entry, looked up): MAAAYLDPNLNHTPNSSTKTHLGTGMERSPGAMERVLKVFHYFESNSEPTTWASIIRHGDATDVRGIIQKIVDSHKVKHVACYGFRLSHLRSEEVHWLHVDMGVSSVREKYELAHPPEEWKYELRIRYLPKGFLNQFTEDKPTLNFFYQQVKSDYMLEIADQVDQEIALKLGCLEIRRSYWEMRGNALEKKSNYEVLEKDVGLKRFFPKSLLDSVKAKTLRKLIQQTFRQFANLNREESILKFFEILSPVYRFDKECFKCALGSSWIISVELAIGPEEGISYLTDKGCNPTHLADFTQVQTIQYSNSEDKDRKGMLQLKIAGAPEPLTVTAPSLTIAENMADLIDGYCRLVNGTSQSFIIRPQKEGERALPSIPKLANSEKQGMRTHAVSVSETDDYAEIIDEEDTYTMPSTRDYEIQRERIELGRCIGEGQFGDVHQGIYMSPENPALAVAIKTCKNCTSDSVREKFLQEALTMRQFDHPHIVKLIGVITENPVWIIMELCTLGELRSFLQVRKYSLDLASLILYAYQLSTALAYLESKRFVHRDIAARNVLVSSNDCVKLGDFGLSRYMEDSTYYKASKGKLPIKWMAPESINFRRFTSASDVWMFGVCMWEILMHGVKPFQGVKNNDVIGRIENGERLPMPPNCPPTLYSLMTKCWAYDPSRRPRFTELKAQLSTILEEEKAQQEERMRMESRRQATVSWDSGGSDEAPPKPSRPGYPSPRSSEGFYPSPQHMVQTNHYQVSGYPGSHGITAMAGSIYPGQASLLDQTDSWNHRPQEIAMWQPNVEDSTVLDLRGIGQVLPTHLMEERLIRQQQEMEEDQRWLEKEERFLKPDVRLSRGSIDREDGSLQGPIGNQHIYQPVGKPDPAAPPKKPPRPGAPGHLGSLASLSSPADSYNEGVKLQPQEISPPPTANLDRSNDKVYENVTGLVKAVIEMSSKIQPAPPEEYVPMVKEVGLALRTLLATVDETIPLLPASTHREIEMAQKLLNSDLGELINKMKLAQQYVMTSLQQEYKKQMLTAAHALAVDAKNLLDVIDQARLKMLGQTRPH
Assay [4] deals with Fibrinogen (Alexa647-labelled). In words: Alexa647-fibrinogen binding to printed small molecules – biochemical, small-molecule microarray, 635/667 nm fluorescence, artefact control for SMM control-protein annotation, profiling panel (AID 1131).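 Note: z-score merges 667 nm fluorescence with per-spot signal-to-noise over triplicate slides.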 As to conditions: fibrinogen-A647 binding fluorescence, higher = more signal.
Assay [5] addresses Follistatin (Homo sapiens) (UniProt P19883). In words: FST protein binding to printed compounds – biochemical, small-molecule microarray, 635/667 nm fluorescence, primary screen (AID 1132). The conditions noted are these: 635 nm fluorescence, higher = more signal.
The target of assay [6] is Fibroblast growth factor 2 (Homo sapiens) (UniProt P09038). Briefly: basic fibroblast growth factor binding to printed compounds – biochemical, small-molecule microarray, 635/667 nm fluorescence, primary screen (AID 1133). As to conditions: FGF2, fluorescence 635/667, higher = more signal.
Chain of Fibroblast growth factor 2 (Homo sapiens) (P09038 whole entry, looked up): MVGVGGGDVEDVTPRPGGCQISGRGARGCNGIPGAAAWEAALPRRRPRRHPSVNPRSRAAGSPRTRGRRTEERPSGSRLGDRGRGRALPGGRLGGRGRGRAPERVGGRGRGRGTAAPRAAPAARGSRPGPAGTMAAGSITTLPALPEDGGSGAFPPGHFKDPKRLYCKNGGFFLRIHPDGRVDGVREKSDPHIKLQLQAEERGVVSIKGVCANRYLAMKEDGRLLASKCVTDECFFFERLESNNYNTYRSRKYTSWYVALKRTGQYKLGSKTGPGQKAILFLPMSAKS
Assay [7] can be described thus: JC-1 mitochondrial potential readout, lung cancer cells – cell-based, A549, JC-1 fluorescence, basal, 24 h, 100 nL, profiling panel (AID 1138).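 Note: A549 lung adenocarcinoma cells under basal conditions with no added stimulus; test concentration not given here.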 The conditions noted are these: higher = more signal.
Another assay relates to Lefty1. In words: Lefty1 protein binding to printed compounds – biochemical, small-molecule microarray, 635/667 nm fluorescence, primary screen (AID 1139). As to conditions: fluorescence 635/667, higher = more signal.
Assay [8] relates to wheat germ agglutinin (Triticum aestivum), Alexa647-labelled. Briefly: Alexa647-WGA lectin binding to printed small molecules – biochemical, small-molecule microarray, 635/667 nm fluorescence, artefact control for SMM control-protein annotation, profiling panel (AID 1140).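 Note: score merges 667 nm feature emission with signal to noise over triplicate slides.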 The conditions noted are these: WGA-A647 binding, 635 nm fluorescence, higher = more signal.
For assay [9], the target named is Luciferin 4-monooxygenase (Photinus pyralis) (UniProt P08659). In words: inhibition of purified Photinus pyralis luciferase – biochemical, luminescence, purified enzyme, 2006 set, primary screen (AID 1141).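 Note: cell-free assay with purified firefly luciferase at 100 ng per well in PBS; test concentration not given here.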 As to conditions: purified firefly luciferase, SteadyGlo luminescence, 30 min; higher = more signal, called active from +8 up or from −8 down.
Chain of Luciferin 4-monooxygenase (Photinus pyralis) (P08659 whole entry, looked up): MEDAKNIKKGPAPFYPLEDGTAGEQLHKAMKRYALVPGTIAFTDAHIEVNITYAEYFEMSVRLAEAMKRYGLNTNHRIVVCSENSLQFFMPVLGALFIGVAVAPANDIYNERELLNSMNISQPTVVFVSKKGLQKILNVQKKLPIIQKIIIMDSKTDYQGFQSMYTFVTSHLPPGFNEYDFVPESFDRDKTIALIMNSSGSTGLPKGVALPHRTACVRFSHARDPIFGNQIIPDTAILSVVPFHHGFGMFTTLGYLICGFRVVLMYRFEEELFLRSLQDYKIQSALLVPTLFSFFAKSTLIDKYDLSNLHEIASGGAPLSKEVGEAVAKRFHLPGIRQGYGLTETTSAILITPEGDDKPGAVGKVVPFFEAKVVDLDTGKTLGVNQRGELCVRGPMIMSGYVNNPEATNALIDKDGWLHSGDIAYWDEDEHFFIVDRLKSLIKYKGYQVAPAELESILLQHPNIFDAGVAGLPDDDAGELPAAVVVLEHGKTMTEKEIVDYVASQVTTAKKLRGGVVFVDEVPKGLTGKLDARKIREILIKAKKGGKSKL

Active and inactive are the calls of the source.

Chain of Follistatin (Homo sapiens) (P19883 whole entry, looked up): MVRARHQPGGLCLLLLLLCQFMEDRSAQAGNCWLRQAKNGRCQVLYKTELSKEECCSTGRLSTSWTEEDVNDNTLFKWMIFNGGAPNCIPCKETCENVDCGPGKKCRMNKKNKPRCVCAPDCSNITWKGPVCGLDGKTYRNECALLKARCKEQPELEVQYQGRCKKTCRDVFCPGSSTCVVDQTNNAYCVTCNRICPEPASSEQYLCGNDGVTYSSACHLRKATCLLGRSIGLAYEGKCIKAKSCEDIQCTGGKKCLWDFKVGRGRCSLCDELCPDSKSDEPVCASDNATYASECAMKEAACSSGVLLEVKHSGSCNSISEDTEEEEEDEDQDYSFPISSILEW

Consider `COCCOC(=O)N1C(=O)[C@@]2(c3cc(C#CCC(C(=O)OC)C(=O)OC)ccc31)[C@H](c1ccccc1OCCO)N1[C@H](c3ccccc3)[C@H](c3ccccc3)OC(=O)[C@H]1[C@@H]2C(N)=O`, for which the composite z-score in [1] is 2.79; in [2], 1.19; in assay [3], -0.418; in assay [4], 0.942; in assay [5] it was 1.08; in assay [6], 1.29. For the same compound, the composite z-score in the assay with Lefty1 is 0.714; in assay [8], 1.1. Further, the z-score in assay [7] is 0.833; in [9] it was -0.834 (inactive).

On to `COCCOC(=O)N1C(=O)[C@@]2(c3cc(C#CCCO)ccc31)[C@H](c1ccc(O)cc1)N1[C@H](c3ccccc3)[C@H](c3ccccc3)OC(=O)[C@H]1[C@@H]2C(N)=O`, for which the composite z-score in assay [1] is 3.05; in [2], 0.215; in [3], 0.0329; in assay [4], 0.19; in assay [5], 0.931; in [6] it was 0.347. In addition, the composite z-score was 0.296 in the assay with Lefty1 and 0.0204 in [8]. Further, the z-score was -0.444 in assay [7] and 0.028 (inactive) in [9].

As for `CC(C)Cc1ccc(CN2CC[C@@H](NS(=O)(=O)c3ccccc3)C2)cc1`, the composite z-score is 0.441 in assay [1]; -0.593 in [2]; -0.0553 in assay [3]; -1.02 in assay [4]; 0.797 in [5]; -0.0321 in assay [6]. Further, the composite z-score with Lefty1 was 0.477; in assay [8], -0.654. Also, the z-score was -0.641 in assay [7] and 0.826 (inactive) in assay [9].

On to `N#Cc1ccc(NN2C(C(O)C3CCCCC3)C=CC3C(=O)N(c4ccccc4)C(=O)C32)cc1` (stereo not given), for which the composite z-score in assay [1] is 0.422; in [2], 1.27; in [3], 0.533; in assay [4], 1.03; in [5], 1.27; in [6] it was -0.252. In addition, the values for the composite z-score (in the assay on Lefty1; in assay [8]) were 0.058 and 0.847, respectively. For the same compound, the z-score in assay [7] was -0.309; in [9], -0.394 (inactive).

On to `CS(=O)(=O)CCOC(=O)C1=CC(CCCO)=CC(c2cccs2)N(Cc2cc3c(cc2Br)OCO3)C=C1C(=O)OCCS(C)(=O)=O` (stereo not given), for which the composite z-score is 1.16 in assay [1]; 1.21 in assay [2]; 1.11 in [3]; 1.01 in assay [4]; 1.28 in assay [5]; 0.564 in assay [6]. Besides, the values for the composite z-score (in the assay on Lefty1; in assay [8]) were 1.22 and 1.05, respectively. The results for the z-score in assay [7] and in [9] were 1.26 and -1.16 (inactive), respectively.

Consider `COC(=O)[C@@]1(Cc2ccc(F)cc2)[C@H]2c3cc(C(=O)N(C)C)n(CCc4ccccn4)c3C[C@H]2CN1C(=O)c1ccccc1`, for which the composite z-score stood at 1.47 in assay [1]; 1.25 in assay [2]; 0.994 in assay [3]; 0.0039 in assay [4]; 0.78 in [5]; 0.0791 in assay [6]. For the same compound, the composite z-score in the assay on Lefty1 is 0.221; in assay [8] it was -0.108. The values for the z-score in assay [7] and in assay [9] were -0.201 and 2.76 (inactive), respectively.

As to `CC(=O)NCCCC[C@@H]1NC(=O)[C@@H]2C[C@H](C(=O)NCCCCN(C)C)[C@H](c3ccc(O)cc3)N2C1=O`, the composite z-score in assay [1] is 0.231; in [2], -0.529; in [3] it was -0.2; in assay [4] it was -2.52; in assay [5], 0.296; in [6] it was 1.14. For the same compound, the composite z-score in the assay on Lefty1 was -0.0932; in [8], 0.225. Also, the figures for the z-score in [7] and in [9] were 0.485 and 0.869 (inactive), respectively.

Turning to `C[C@]1(C(=O)NCc2ccccc2)c2ccccc2C(=O)N(Cc2ccc(OC(F)(F)F)cc2)[C@H]1c1ccc(CO)cc1`, the composite z-score is 1.71 in assay [1]; 1.02 in assay [2]; 0.549 in assay [3]; -0.38 in assay [4]; 0.49 in assay [5]; -0.186 in assay [6]. For the same compound, the figures for the composite z-score (in the assay with Lefty1; in assay [8]) were -0.111 and -0.403, respectively. The z-score was 1.27 in assay [7] and 0.882 (inactive) in assay [9].

For `O=C(CS)NCCCCCCNC(=O)[C@@H]1C[C@@H]2C(=O)N3CCC[C@H]3C(=O)N2[C@@H]1c1ccc(O)cc1`, the composite z-score is 3.73 in assay [1]; 1.21 in assay [2]; 0.887 in [3]; -0.627 in assay [4]; 1.16 in assay [5]; 1.13 in [6]. Besides, the values for the composite z-score (in the assay on Lefty1; in [8]) were -0.686 and -0.462, respectively. For the same compound, the z-score in assay [7] is -1.13; in assay [9] it was -0.315 (inactive).

As for `COCCOC(=O)N1C(=O)[C@@]2(c3cc(C#CCNC(N)=O)ccc31)[C@H](c1ccc(O)cc1)N1[C@H](c3ccccc3)[C@H](c3ccccc3)OC(=O)[C@H]1[C@@H]2C(=O)Nc1nc2ccccc2s1`, the composite z-score in [1] was 0.0698; in assay [2], 0.967; in assay [3], 0.387; in assay [4] it was 0.558; in assay [5], 1.33; in assay [6], 1.2. For the same compound, the composite z-score in the assay with Lefty1 stood at 0.851; in assay [8], 0.785. Also, the results for the z-score in assay [7] and in assay [9] were -1.91 and -2.38 (inactive), respectively.

As for `O=C1C[C@@](C(=O)NC2CC2)(c2ccc([N+](=O)[O-])cc2)[C@@H](c2ccc(CO)cc2)N1CC12CC3CC(CC(C3)C1)C2`, the composite z-score in assay [1] is 0.294; in assay [2], 0.831; in assay [3] it was 0.473; in [4], 0.934; in assay [5], 1.21; in assay [6], 0.0882. The results for the composite z-score (in the assay with Lefty1; in assay [8]) were 0.427 and 0.553, respectively. In addition, the z-score in assay [7] is 0.0799; in assay [9], 1.12 (inactive).

Take `COC(=O)[C@@]1(Cc2ccccc2)N=C(c2ccc(OCCCO)cc2)O[C@H]1c1ccccc1N=[N+]=[N-]`: the composite z-score is 2.72 in assay [1]; 1.14 in assay [2]; -0.0746 in assay [3]; 0.0857 in assay [4]; 1.41 in assay [5]; 1.53 in [6]. For the same compound, the composite z-score with Lefty1 was 0.718; in assay [8] it was 1.2. For the same compound, the z-score in [7] is 1.35; in [9], -13.8 (active).

With `C=C[C@@H](COC(C)=O)N(Cc1ccc([N+](=O)[O-])cc1)S(=O)(=O)c1ccc(Br)cc1`, the composite z-score in assay [1] came out at 1.6; in [2], 1.17; in [3] it was 0.079; in [4], 0.958; in [5], 0.631; in [6], 0.54. The results for the composite z-score (in the assay on Lefty1; in assay [8]) were 0.321 and 1.09, respectively. The z-score is 1.6 in [7] and -1.19 (inactive) in assay [9].

(Values after PubChem BioAssay.)
